Rows were chosen to be rich in hits. Some 3.3% of all compounds tested hit in one or more screens of this group.
Sm TGR block: qHTS Assay for the Inhibitors of Schistosoma Mansoni Peroxiredoxins; Schistosoma mansoni thioredoxin glutathione reductase (TGR), Q962Y6; purified TGR, DTNB reduction, TNB absorbance 405 nm; Potency, µM (titrated, usually from 114 µM), inactives show top-dose activity change, negative = inhibition, usual class: inhibitors; actives 3% (n = 360,000); AID 485364, 2010; also: nearly all actives have a fitted effect of over 60% in size
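TGR 20 nM + NADPH 100 uM (dispensed conc.), cpd preinc 15 min RT; start with NADPH (500 uM addition) then DTNB (15 mM addition). Kinetic TNB absorbance, 405 nm filter. Four-parameter Hill fit across titration.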
LmPK inh: qHTS Assay for Inhibitors of Leishmania Mexicana Pyruvate Kinase (LmPK) | purified LmPK, Kinase-Glo ATP luminescence, 1 h | Potency, µM (titrated, usually from 57.5 µM), inactives show at the highest dose activity change, negative = inhibition, most hits filed as inhibitors | actives 0.37% (n = 290,000) | AID 1721, 2009
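Purified LmPK (0.1 nM) with 0.5 mM PEP and 0.1 mM ADP in imidazole buffer pH 7.2 with MgCl2/KCl, 1 h at room temperature. ATP formed was read by luciferase luminescence and normalized to no-enzyme and uninhibited controls.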
RE007 growth inh: qHTS Assay for Inhibitors of the HIV-1 protein Vpr | S. pombe RE007 Vpr strain, BacTiter-Glo ATP luminescence, 24 h | Potency, µM (top dose mostly 92.2 µM), without a hit: at the highest dose activity change, negative = less growth, usual class: inhibitors | actives 0.21% (n = 360,000) | AID 651644, 2012; active = well fitted falling curve with a large enough effect; inconclusive = small, poorly fitted or top-dose-only effect; inactive = no such curve, though single readings can be large or run the other way; also: nearly all actives have a fitted effect of over 50% in size
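Fission yeast RE007 carrying one integrated HIV-1 vpr copy, seeded at OD 0.01 in PMG+AL medium with 23 nL pinned compound. Grown 24 h at 30 degrees; viability read by BacTiter-Glo luminescence after 5 min.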
TbPYK inhibitor: qHTS of Trypanosoma Brucei Inhibitors; pyruvate kinase (Trypanosoma brucei), Q57TT1; TbPYK enzyme, Kinase-Glo Plus ATP luminescence, 45 min; AID 624173, 2012; Potency, µM (doses to about 76.8 µM), for the others: at the top dose activity, negative = inhibition, usual class: inhibitors; actives 0.12% (n = 410,000); also: nearly all actives have a fitted effect of over 50% in size
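Enzyme and substrate buffer are dispensed first and compound is pin-transferred. ADP at 130 uM final then starts the reaction, which runs 45 min at room temperature. Detection reagent is added for 10 min before luminescence is imaged.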
FBPA Giardia inh: qHTS Assay for Inhibitors of Fructose-1,6-bisphosphate Aldolase from Giardia Lamblia; Potency, µM (series often up to 59.6 µM), for inactives: at the top dose activity, negative = inhibition, most hits filed as inhibitors; purified Giardia FBPA; AID 2451, 2010; A8B2U2; actives 0.71% (n = 290,000); also: nearly all actives have a fitted effect of over 55% in size
Target sequence (A8B2U2 whole entry, looked up): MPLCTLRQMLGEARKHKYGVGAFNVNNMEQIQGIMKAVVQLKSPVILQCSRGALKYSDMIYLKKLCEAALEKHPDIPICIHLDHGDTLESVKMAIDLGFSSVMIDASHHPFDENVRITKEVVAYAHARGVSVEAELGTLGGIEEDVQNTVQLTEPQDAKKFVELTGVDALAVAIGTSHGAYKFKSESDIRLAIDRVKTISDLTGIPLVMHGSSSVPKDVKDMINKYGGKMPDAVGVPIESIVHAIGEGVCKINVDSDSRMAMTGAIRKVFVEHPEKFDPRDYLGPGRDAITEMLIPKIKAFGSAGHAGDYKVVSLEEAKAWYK
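Giardia FBPA (40 nM reagent) was preincubated 10 min at RT with compound (up to 57.5 uM final), then substrate plus GAPDH/TPI/NAD/arsenate coupling system with diaphorase/resazurin was added; resorufin fluorescence (525/598 nm) was read after 20 min.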
Numbers without * were called inactive. Unless noted, calls follow the shape of the dose curve; as a rule, active = well fitted curve in the direction sought with a large enough effect; inconclusive = small, poorly fitted or top-dose-only effect, or another doubt; inactive = no such curve, though single readings can be large; an effect the other way counts as inactive or inconclusive. % is scaled to controls: 0 for no effect and ±100 for the full control effect; potency is read from the fitted curve at half-maximal effect.

Screening Cc1cccc(N2C(=O)N(Cc3ccc(C(C)(C)C)cc3)c3ccccc3S2(=O)=O)c1 returned Sm TGR block 6% and TbPYK inhibitor 7%.
Screening COC(=O)CC1c2ccccc2S(=O)(=O)N1Cc1ccccc1 (stereo unspecified) returned Sm TGR block 32µM*, LmPK inh -2%, RE007 growth inh 10%, TbPYK inhibitor 1% and FBPA Giardia inh -1%.
For COc1ccc(NC(=O)/C=C/c2ccc(Br)o2)cn1 the results were Sm TGR block 11µM*, LmPK inh 0%, RE007 growth inh -10%, TbPYK inhibitor -30% and FBPA Giardia inh inconclusive.
COCC(C)NC(=O)c1cc(-c2ccc(O)cc2)on1 (stereo unspecified) was read as Sm TGR block 0%, LmPK inh 4%, RE007 growth inh 6%, TbPYK inhibitor -4% and FBPA Giardia inh 7%.
Screening C(=C1/CCCC2=C1Nc1ncnn1C2c1ccccc1)/c1ccccc1 (stereo unspecified) returned Sm TGR block 0.5µM* and LmPK inh 6%.
CN(CCC#N)C(=O)CSc1nnc(-c2ccco2)n1N was read as Sm TGR block 0%, LmPK inh -14%, RE007 growth inh 5%, TbPYK inhibitor -1% and FBPA Giardia inh 5%.
c1ccc(CCn2c(SCc3ccccc3)nnc2-c2ccncc2)cc1 was read as Sm TGR block 4%, LmPK inh 0%, RE007 growth inh -8%, TbPYK inhibitor -6% and FBPA Giardia inh 1%.
O=c1[nH]c2cc3c(cc2cc1CN(Cc1nnnn1CC1CCCO1)C1CCCC1)OCO3 (stereo unspecified) was read as Sm TGR block 25µM*, LmPK inh 1%, RE007 growth inh 40%, TbPYK inhibitor 4% and FBPA Giardia inh -18%.
CCCN1CCC(=O)N([C@H](CSc2ccc(OC)cc2)Cc2ccccc2)CC1 was read as Sm TGR block 20µM*, LmPK inh 2%, RE007 growth inh 5%, TbPYK inhibitor 4% and FBPA Giardia inh 2%.
CCOc1ccccc1CNC(=O)CCn1ccc2cc(S(=O)(=O)N3CCCCC3)ccc21 was read as Sm TGR block 8%, LmPK inh 1%, RE007 growth inh 5%, TbPYK inhibitor -1% and FBPA Giardia inh -14%.
CS/C(=N\S(=O)(=O)c1ccc(Cl)cc1)c1ccccc1 was read as Sm TGR block -8%, LmPK inh 0%, RE007 growth inh 9%, TbPYK inhibitor 2% and FBPA Giardia inh 10%.
`COc1cc(OC)c(NC(=O)c2noc3c2CSc2ccccc2-3)cc1Cl` gave Sm TGR block 2.5µM* and TbPYK inhibitor 6%.
Screening O=C(CCC(=O)c1ccc(F)cc1)OC1CCOC1=O (stereo unspecified) returned Sm TGR block 50µM*, LmPK inh 5%, RE007 growth inh 1%, TbPYK inhibitor 4% and FBPA Giardia inh 3%.
For Cc1cccc(C(=O)NCC(c2cccs2)S(=O)(=O)c2cccs2)c1 (stereo unspecified) the results were Sm TGR block inconclusive and TbPYK inhibitor 2%.
C=CCNC(=O)c1c(N)n(Cc2ccco2)c2nc3ccccc3nc12 was read as Sm TGR block 45µM*, LmPK inh -2%, RE007 growth inh -5%, TbPYK inhibitor inconclusive and FBPA Giardia inh -9%.
`CCc1nnc(NC(=O)[C@@H]2CCCN2S(=O)(=O)c2ccc3c(c2)OCCO3)s1` gave Sm TGR block 4%, LmPK inh 1%, RE007 growth inh 4%, TbPYK inhibitor -3% and FBPA Giardia inh -1%.

Bioassay records: PubChem BioAssay, National Center for Advancing Translational Sciences (NCATS)
